From PubChem BioAssay
Cdc42 wt GTP: changes GTP binding to wildtype human Cdc42; P60953; GST-Cdc42 beads, Bodipy-GTP binding, flow cytometry; actives lie on both sides; percent activity (GTP binding), % at 10 µM; 190,000 compounds, 0.2% hits; AID 761;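 active means percent activity GTP binding at least 20 points away from the 100% baseline, either down as inhibitor or up as activator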;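 further: median bead fluorescence of bound Bodipy-FL-GTP at 100 nM; 0% = excess unlabeled GTP control and 100% = no compound control; below 100% means less GTP binding so inhibitor and above means activator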
Target sequence (P60953 whole entry, looked up): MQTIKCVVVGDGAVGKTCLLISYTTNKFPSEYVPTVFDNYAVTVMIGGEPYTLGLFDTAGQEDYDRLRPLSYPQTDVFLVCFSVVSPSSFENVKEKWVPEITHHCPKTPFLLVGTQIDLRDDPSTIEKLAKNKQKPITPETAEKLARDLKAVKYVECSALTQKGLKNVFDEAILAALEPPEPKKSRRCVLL
HRas wt GTP: human HRas wildtype GTP binding, change in either direction; P01112; GTP binding activity, % at 10 µM; AID 759; 190,000 compounds, 0.14% hits; GST-Ras wt beads, Bodipy-FL-GTP binding, flow cytometry; actives lie on both sides;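 active means GTP binding activity at least 20% away from the 100% baseline, either lowered as inhibitor or raised as activator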;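 further: 0% = unlabeled GTP competition control and 100% = no-compound control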
Target sequence (P01112 whole entry, looked up): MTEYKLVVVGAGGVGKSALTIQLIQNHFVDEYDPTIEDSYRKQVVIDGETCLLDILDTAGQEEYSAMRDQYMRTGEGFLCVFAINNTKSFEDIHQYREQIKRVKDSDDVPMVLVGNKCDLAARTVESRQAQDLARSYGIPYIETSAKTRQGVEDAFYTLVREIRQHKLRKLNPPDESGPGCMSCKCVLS
Rab7 wt modul: modulators of GTP binding to dog Rab7 wildtype GTPase; GTP binding activity (percent of control), % at 10 µM; 190,000 compounds, 0.055% hits; GST-Rab7 beads, fluorescent GTP binding, flow cytometry; actives lie on both sides; untreated = 100%, excess cold GTP = 0%; AID 758;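 active means fluorescent GTP binding to Rab7 beads changed by at least 20 points from the 100% baseline, either direction, mostly lower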;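 further: median green fluorescence of bound Bodipy-FL-GTP per Rab7 bead population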
Rab2 wt GTP: changes GTP binding to wildtype dog Rab2A, up or down. P61105. GST-Rab2 wt beads, Bodipy-GTP binding, flow cytometry. GTP binding activity, % at 10 µM. 190,000 compounds, 0.19% hits. AID 760;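 active means GTP binding activity at least 20 points away from 100%, either lowered or raised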;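 further: 0% = beads with excess unlabeled GTP and 100% = no-compound control corrected for plate trend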
Rac1 act GTP bind: alters GTP binding to activated mutant human Rac1 | GST-Rac1 activated beads, fluorescent GTP binding, flow cytometry; actives lie on both sides; 100% means binding = to untreated wells | percent activity (GTP binding), % at 10 µM | 190,000 compounds, 0.11% hits | AID 764;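 active means GTP binding at least 20 percentage points away from the 100% baseline, in either direction, so actives lie on both sides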
Rac1 wt modul: human Rac1 wildtype GTP binding, inhibitors and activators; GST-Rac1 beads, fluorescent GTP binding, flow cytometry; actives lie on both sides; 0 = cold GTP competed, 100 = untreated; GTP binding activity (% of control), % at 10 µM; 190,000 compounds, 0.27% hits; AID 757; P63000;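 active means GTP binding activity at least 20 points away from the 100% control level, either lower or higher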
Active calls of the source: *; [ ] = dose if it differs, or a comment. Compounds with a hit are over-represented: about 0.38% of the library has one in this group of screens.

Cc1ccc(NC(=S)N=Nc2c(O)[nH]c3ccccc23)cc1 was read as Cdc42 wt GTP 86, HRas wt GTP 87, Rab7 wt modul 87, Rab2 wt GTP 84, Rac1 act GTP bind 89 and Rac1 wt modul 84.
Screening COc1ccc(CCNC(=O)NC2CCCCC2)cc1OC returned Cdc42 wt GTP 97, HRas wt GTP 96, Rab7 wt modul 96, Rab2 wt GTP 97, Rac1 act GTP bind 95 and Rac1 wt modul 96.
For CC1CCCN(c2ccc3nc4ccccc4c(=O)n3n2)C1 (stereo not given) the results were Cdc42 wt GTP 84, HRas wt GTP 80, Rab7 wt modul 96, Rab2 wt GTP 81, Rac1 act GTP bind 87 and Rac1 wt modul 78*.
For O=C1CCCN1CCCNc1ncnc2sccc12 the results were Cdc42 wt GTP 99, HRas wt GTP 97, Rab7 wt modul 96, Rab2 wt GTP 96, Rac1 act GTP bind 95 and Rac1 wt modul 96.
Cc1c(NS(=O)(=O)c2ccc3c(c2)n(C)c(=O)n3C)c(=O)n(-c2ccccc2)n1C was read as Cdc42 wt GTP 104, HRas wt GTP 103, Rab7 wt modul 98, Rab2 wt GTP 103, Rac1 act GTP bind 102 and Rac1 wt modul 109.
COc1ccc(OC)c(Nc2nc(-c3sc(N)nc3C)cs2)c1 was read as Cdc42 wt GTP 77*, HRas wt GTP 79*, Rab7 wt modul 90, Rab2 wt GTP 87, Rac1 act GTP bind 88 and Rac1 wt modul 79*.
For CC(C)c1nc2oc3c(=O)[nH]cnc3c2c2c1CCC2 the results were Cdc42 wt GTP 70*, HRas wt GTP 74*, Rab7 wt modul 81, Rab2 wt GTP 73*, Rac1 act GTP bind 82 and Rac1 wt modul 79*.
For O=C(Nc1nnc(CC(=O)N2CCOCC2)s1)c1cccs1 the results were Cdc42 wt GTP 104, HRas wt GTP 102, Rab7 wt modul 102, Rab2 wt GTP 102, Rac1 act GTP bind 99 and Rac1 wt modul 107.
Screening O=C(Nc1cc(S(=O)(=O)Nc2ccccc2Cl)ccc1O)c1sc2cc(Cl)ccc2c1Cl returned Cdc42 wt GTP 80, HRas wt GTP 87, Rab7 wt modul 94, Rab2 wt GTP 85, Rac1 act GTP bind 78* and Rac1 wt modul 83.
Screening COc1cc(/C=N/Nc2nnc3c(n2)[nH]c2ccccc23)ccc1O returned Cdc42 wt GTP 94, HRas wt GTP 83, Rab7 wt modul 85, Rab2 wt GTP 79*, Rac1 act GTP bind 93 and Rac1 wt modul 86.
Screening O=c1cc(N2CCc3ccccc3C2)[nH]c(=O)n1-c1ccc(Cl)cc1 returned Cdc42 wt GTP 102, HRas wt GTP 102, Rab7 wt modul 101, Rab2 wt GTP 104, Rac1 act GTP bind 103 and Rac1 wt modul 121*[activator].
COc1ccc(-c2nn3c(-c4ccccn4)nnc3s2)cc1OC was read as Cdc42 wt GTP 82, HRas wt GTP 80, Rab7 wt modul 86, Rab2 wt GTP 79*, Rac1 act GTP bind 89 and Rac1 wt modul 74*.
Screening NC(=O)CSc1nnc(SCc2ccc(F)cc2)s1 returned Cdc42 wt GTP 98, HRas wt GTP 96, Rab7 wt modul 94, Rab2 wt GTP 96, Rac1 act GTP bind 97 and Rac1 wt modul 98.
Screening CCOc1ccc(NC(=O)CN(C)CC(=O)NC2CCCc3ccccc32)cc1OCC (stereo not given) returned Cdc42 wt GTP 99, HRas wt GTP 97, Rab7 wt modul 96, Rab2 wt GTP 97, Rac1 act GTP bind 96 and Rac1 wt modul 100.
For CCOc1ccc(-n2c(C)nc3cc(C(=O)NCc4ccc5c(c4)OCO5)ccc32)cc1 the results were Cdc42 wt GTP 77*, HRas wt GTP 80, Rab7 wt modul 86, Rab2 wt GTP 71*, Rac1 act GTP bind 79* and Rac1 wt modul 77*.
`COc1ccc(C2=Nn3c(nnc3-c3ccccc3)SC2)cc1OC` gave Cdc42 wt GTP 80, HRas wt GTP 80, Rab7 wt modul 93, Rab2 wt GTP 82, Rac1 act GTP bind 90 and Rac1 wt modul 78*.
`COc1c(C)cccc1C(=O)NC(=S)Nc1ccc2c(c1)Cc1ccccc1-2` gave Cdc42 wt GTP 77*, HRas wt GTP 83, Rab7 wt modul 83, Rab2 wt GTP 75*, Rac1 act GTP bind 74* and Rac1 wt modul 77*.
Screening CCCN(Cc1ccccc1)C(=S)NC(=O)c1ccccc1[N+](=O)[O-] returned Cdc42 wt GTP 93, HRas wt GTP 95, Rab7 wt modul 96, Rab2 wt GTP 95, Rac1 act GTP bind 94 and Rac1 wt modul 98.
O=C(NC1CCCCC1)c1cc([N+](=O)[O-])[nH]n1 was read as Cdc42 wt GTP 111, HRas wt GTP 111, Rab7 wt modul 109, Rab2 wt GTP 109, Rac1 act GTP bind 108 and Rac1 wt modul 127*[activator].
`O=C(N/C(=C\c1cccc([N+](=O)[O-])c1)C(=O)N(CCO)CCO)c1ccco1` gave Cdc42 wt GTP 97, HRas wt GTP 96, Rab7 wt modul 97, Rab2 wt GTP 97, Rac1 act GTP bind 97 and Rac1 wt modul 100.
Cc1ccc(S(=O)(=O)N2CC3(C)CN(S(=O)(=O)c4ccc(C)cc4)CC(C)(C2)C3O)cc1 (stereo not given) was read as Cdc42 wt GTP 126*[activator], HRas wt GTP 101, Rab7 wt modul 104, Rab2 wt GTP 100, Rac1 act GTP bind 101 and Rac1 wt modul 108.
For COC(=O)Nc1ccc(S(=O)(=O)N2CCCC(C(=O)NC3CCS(=O)(=O)C3)C2)cc1 (stereo not given) the results were Cdc42 wt GTP 105, HRas wt GTP 103, Rab7 wt modul 98, Rab2 wt GTP 100, Rac1 act GTP bind 102 and Rac1 wt modul 105.
Screening NS(=O)(=O)c1ccc(-c2ccc(/C=C3\C(=O)Nc4cc(Cl)ccc43)o2)cc1 returned Cdc42 wt GTP 73*, HRas wt GTP 76*, Rab7 wt modul 94, Rab2 wt GTP 76*, Rac1 act GTP bind 87 and Rac1 wt modul 68*.
For C=CC#CC[N+]1(CC#Cc2ccccc2)CCOCC1 the results were Cdc42 wt GTP 107, HRas wt GTP 106, Rab7 wt modul 101, Rab2 wt GTP 100, Rac1 act GTP bind 116 and Rac1 wt modul 128*[activator].
Screening CCn1c(COc2cc(C)ccc2C(C)C)nnc1SCC(=O)Nc1nccs1 returned Cdc42 wt GTP 95, HRas wt GTP 96, Rab7 wt modul 93, Rab2 wt GTP 95, Rac1 act GTP bind 95 and Rac1 wt modul 97.
